Compounds without any hit were thinned out: in the full panel of roughly 83,000, 20% have a hit.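 How to read the values: 0–100, growth inhibition (40 = 60% inhibited); 0, no net growth; -100 to 0, cell death (-40 = 40% of starting cells died; -100 = all dead).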 Calls of active or inactive are those of the source. How the source made its calls: active means growth percent below 10; inactive means the rest.
Key:
Assay in all cases: NCI-60 one-dose screen, 48 h (100 = growth as untreated, 0 = no growth, -100 = all killed)
Settings in all cases: 10 µM
[1] = tested on: EKVX NSCLC
[2] = tested on: SN12C renal
[3] = tested on: UO-31 renal
[4] = tested on: TK-10 renal
[5] = tested on: ACHN renal
[6] = tested on: CAKI-1 renal
[7] = tested on: CCRF-CEM leukemia
[8] = tested on: RPMI-8226 leukemia
[9] = tested on: OVCAR-8 ovarian
[10] = tested on: OVCAR-5 ovarian
[11] = tested on: OVCAR-4 ovarian
[12] = tested on: SK-OV-3 ovarian
[13] = tested on: IGROV1 ovarian
[14] = tested on: OVCAR-3 ovarian
[15] = tested on: HS 578T breast
[16] = tested on: T-47D breast
[17] = tested on: MOLT-4 leukemia
[18] = tested on: SR leukemia
[19] = tested on: A498 renal
[20] = tested on: NCI/ADR-RES ovarian

Measured: growth

CCCCCCCCCCCCCCCCCC(=O)OCCCCCCC
inactive: [1] 90.8% | [2] 105% | [3] 87.6% | [4] 113% | [5] 107% | [6] 88% | [7] 85% | [8] 96.8% | [9] 102% | [10] 106% | [11] 110% | [12] 105% | [13] 111% | [14] 101% | [15] 109% | [16] 99.6%

O=c1[nH]c2ccc(Cl)cc2c2ccccc12
active: [11] -3.77%
inactive: [1] 41.8% | [2] 87.8% | [3] 20.2% | [4] 81% | [5] 48.9% | [6] 43.2% | [17] 119% | [18] 75.4% | [9] 77.5% | [10] 84.2% | [12] 39.4% | [13] 29.5% | [14] 87% | [15] 75.1% | [16] 10.4%

COc1ccc(NC2=NC(C)(CO)CS2)cc1 (stereo not drawn)
inactive: [1] 106% | [2] 91.1% | [3] 77.7% | [4] 110% | [5] 96.7% | [19] 94.2% | [7] 89.6% | [17] 96.7% | [18] 126% | [8] 83.6% | [9] 74.3% | [10] 103% | [11] 97.7% | [12] 104% | [13] 87.7% | [14] 112% | [15] 99.3% | [20] 106% | [16] 101%

N#CSCC1CC(O)(c2ccccc2)CC(c2ccc(Cl)cc2)O1 (stereo not drawn)
inactive: [1] 54% | [2] 23.2% | [3] 15.1% | [5] 48.3% | [6] 44.5% | [18] 11.4% | [8] 18.1% | [9] 66.7% | [10] 101% | [11] 40% | [12] 102% | [15] 21% | [20] 47.2% | [16] 27.4%
active: [4] -5.7% | [17] -11.5% | [13] -25.7% | [14] -36%

CN(C)CCN=c1nc2c(c(N)n1-c1ccccc1)c(=S)n(-c1ccccc1)c(=S)n2-c1ccccc1
inactive: [1] 39.8% | [2] 52.3% | [4] 47.7% | [5] 28.3% | [19] 40.3% | [18] 34.7% | [9] 33.6% | [10] 63.1% | [11] 41.7% | [12] 76.3% | [13] 36.3% | [15] 12.3% | [20] 58.7%
active: [3] 3.1% | [7] -8.26% | [17] 3.92% | [8] -4.61% | [14] -48.7% | [16] -19.4%

CCN1Cc2c(/C=C/c3ccccc3)nc3ccc(OC)cc3c2N(c2cccc(Cl)c2)C1
inactive: [1] 66.9% | [2] 60.6% | [3] 63.8% | [4] 101% | [5] 98% | [19] 85.5% | [7] 58.6% | [17] 55.4% | [18] 11.7% | [9] 89.4% | [10] 95.4% | [11] 67.5% | [12] 77.3% | [14] 74.7% | [15] 105% | [20] 77.4% | [16] 55.1%
active: [8] -1.25%

CC(C)=CCc1cc(O)cc2c1OC(C=C(C)C)C1=C2C(=O)C2=C(NCCS2(=O)=O)C1=O (stereo not drawn)
inactive: [3] 67.3% | [4] 106% | [5] 26.2% | [19] 50.2% | [8] 63.9% | [10] 41.3% | [15] 11.2% | [20] 87.7%
active: [1] -1.26% | [2] -59% | [7] 1.9% | [17] -34.5% | [18] 1.49% | [9] 3.18% | [11] 1.98% | [12] 4.28% | [13] -22.3% | [14] -9.92% | [16] -10%

CCOC(=O)C(=Cc1ccc(Br)cc1)C(=O)OCC
inactive: [1] 50.5% | [12] 34% | [20] 10.6%
active: [2] -21% | [3] -85.7% | [4] 8.18% | [5] -81% | [19] -12.6% | [7] -29.1% | [17] -8.75% | [18] -42% | [8] -34.3% | [9] -22.4% | [10] 5.97% | [11] 0.0605% | [13] -82.1% | [14] -35.1% | [15] -16.3% | [16] -16.7%

O=C1N=NC2=C1c1c3ccccc3c(O)n1CC2
inactive: [1] 96.1% | [2] 105% | [3] 90% | [4] 104% | [5] 99.9% | [19] 94.9% | [7] 97.1% | [17] 104% | [18] 103% | [8] 101% | [9] 101% | [10] 103% | [11] 106% | [12] 100% | [13] 117% | [14] 127% | [15] 147% | [20] 105% | [16] 103%

Cc1ccc(NC(=O)Nc2cccnc2)cc1NC(=O)Nc1cccnc1
inactive: [1] 82.4% | [2] 92% | [3] 85.3% | [4] 92.1% | [5] 83.8% | [19] 90.7% | [7] 58.2% | [17] 66.8% | [18] 31.3% | [8] 42.9% | [9] 73.8% | [10] 110% | [11] 77.7% | [12] 101% | [13] 68.5% | [14] 93.2% | [15] 95.7% | [20] 87.6% | [16] 58%

CC(=O)OCc1cc(-c2nc3ccccc3[nH]c2=O)nn1-c1ccc(Cl)cc1
inactive: [1] 104% | [2] 105% | [3] 98.2% | [4] 119% | [5] 102% | [19] 100% | [7] 97.9% | [17] 87.6% | [18] 105% | [8] 89.1% | [9] 95.4% | [10] 99.6% | [11] 96.1% | [12] 100% | [13] 93.2% | [14] 116% | [15] 100% | [20] 90.9% | [16] 92.7%

CC(C)(C)c1ccc(N2CSC(=S)N(c3ccc(C(C)(C)C)cc3)C2)cc1
inactive: [1] 84.1% | [2] 99.6% | [3] 79.4% | [4] 111% | [5] 89% | [19] 107% | [7] 88.5% | [17] 100% | [18] 112% | [8] 76.5% | [9] 107% | [10] 101% | [11] 98.3% | [12] 94.1% | [13] 55.3% | [14] 109% | [15] 112% | [20] 96.1%

Clc1cc2c(c(CSc3nc4ccccc4n4cccc34)c1)OCOC2
inactive: [1] 70.6% | [2] 81.5% | [3] 74% | [4] 79.4% | [5] 87.9% | [19] 102% | [7] 93.7% | [17] 94.8% | [18] 29.2% | [8] 49% | [9] 59.3% | [10] 87.2% | [12] 74.9% | [14] 72.2% | [15] 91.8% | [20] 89.5%
active: [11] 3.98% | [16] 2.37%

CCCCOc1ccc(NC(=O)Nc2nnc(C)s2)cc1
inactive: [1] 99.6% | [2] 93.3% | [3] 87% | [4] 118% | [5] 94.5% | [19] 108% | [7] 72.9% | [17] 90.4% | [18] 101% | [8] 80.8% | [9] 90.5% | [10] 102% | [11] 100% | [12] 102% | [13] 91.6% | [14] 120% | [15] 116% | [20] 93.3% | [16] 77.9%

COc1cc([C@@H]2c3cc4c(cc3C(Br)[C@H]3COC(=O)[C@H]23)OCO4)cc(OC)c1OC (stereo partly drawn)
active: [3] 8.5% | [7] -15.5% | [8] -25.8% | [9] -27.5% | [12] -18.4% | [13] -21% | [14] -81.5% | [20] -45.9%
inactive: [1] 22% | [2] 31% | [4] 54.2% | [5] 22.5% | [6] 12.3% | [10] 24.7% | [11] 17.3% | [16] 31.3%

CC(C)N(CCNc1nc(C(Cl)(Cl)Cl)nc2cc(Cl)ccc12)C(C)C
inactive: [2] 17.9% | [15] 12%
active: [1] 8.11% | [3] -29% | [4] -84.3% | [5] -36.2% | [6] -84.1% | [17] -21.4% | [18] -28.4% | [8] 3.61% | [9] -73.9% | [10] -11.1% | [11] 7.56% | [12] -27.6% | [13] -38.4% | [14] -37.5% | [16] 5.12%

Cc1cc(Cl)nc(N(CCCNc2ccnc3cc(Cl)ccc23)Cc2cccs2)n1
active: [3] 5.57% | [7] 2.62% | [17] -17.6% | [18] -21.3% | [8] -48.5% | [9] 7.5% | [13] 6.77% | [20] 0.179% | [16] -2.57%
inactive: [1] 36.4% | [2] 33% | [4] 28.4% | [5] 25.8% | [19] 19.6% | [10] 31.8% | [11] 11% | [12] 46.3% | [14] 25.9% | [15] 48.6%

Source: PubChem BioAssay (NCI)
